Data: PubChem BioAssay AID1508600 (Functional Genomics Laboratory (NCATS/FGL), 2020)
Hit rate of the full screen: of about 53,000 sequences, about 3,700 (7%) were called active. This excerpt belongs to a sample that is enriched for actives. Unmarked numbers belong to inactive results.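 The calls were made as follows: active = gene knockdowns whose robust z-score for IL-1 alpha signal is at least 2 or at most -2, so actives lie on both sides; inactive = the rest.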

Assay: Components of the Cytosolic LPS Sensing Pathway: Gene Identification via Genome-wide siRNA Screen;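 also: robust z of the log signal after scaling to non-targeting control siRNA wells of the plate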
Settings: RAW264.7 macrophages, IL-1a HTRF, actives lie on both sides, screened at 100 nM (by protocol), cells primed 5 h with Pam3CSK4 first
Outline: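 Mouse macrophage line RAW264.7 is transfected with siRNA (100 nM final), grown 48h, primed with TLR ligand Pam3CSK4 5 h and given intracellular LipidA 24 h. IL-1a in supernatant is read by HTRF and viability by luminescence.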

Row | Sequence | z-score
1 | GCUGGUGGCAAUCAGAAAATT against Nppc | 0.121
2 | GGCUUUCGUUUACAACAAGTT against Naglu | -0.414
3 | GGCCAAUAAUGUGUUUCGUTT against Cmpk2 | -0.632
4 | GGCCCAGCAUGCAAGUUAUTT against Sh2d2a | 2.17 (active)
5 | CGUUUUCAGAGAUGUGCGCTT against Cmtm5 | -1
6 | GGUGUUUAAUUGCUCACUATT against Gramd4 | 1.13
7 | GGAUACAAGCCUUUUAACCTT against Sri | -0.0625
8 | GUUCAUGUCUAUCCUGUCUTT against Hba-x | -2.45 (active)
9 | UAGCCACUCAUCAUUCUAATT against Gm10319 | 0.964
10 | GGGAAGAUUGAUUUUAUCGTT against Abcb11 | 2.31 (active)
11 | GGAGGAUAUGAGCAAGUACTT against Isg20 | -0.476
12 | GGUUCUGGAGCAAAUCCACTT against Styk1 | 2.37 (active)
13 | GGUUCAUCUGUACAAAAUCTT against Zfp110 | 0.708
14 | GGACAAAAGAUUCUUCAUCTT against Map1b | 2.93 (active)
15 | GGUAGAAUACCUUCAGAUUTT against Ercc4 | 2.81 (active)
16 | CGUGGAUAAAGAUAACCCGTT against Znrd2 | -0.117
17 | CCCUACACGCAGGAGUUUUTT against Gtf3c1 | -0.23
18 | GGGAAGAAAUCAACGAUAATT against Gpa33 | -0.0673
19 | GCGAUAUGACAGACUCUUCTT against Csrnp1 | 1.79
20 | GGCACCUUGGAGUUACAUATT against Pcdha10 | -0.24
21 | GGGAAUUACAGCACACAAUTT against Treml4 | -0.21
22 | GGCUGGUUACCUGCAUAAGTT against Sh3bp2 | 0.225

Row | Sequence | z-score
23 | GCGCAGAUAUCCUGGUUUGTT against Dhx36 | 2.28 (active)
24 | GGAUAUUCCCAAUUACAAGTT against Plxna3 | -0.469
25 | GGAAGAAAUGCAGGUGUGGTT against Gab3 | -2.15 (active)
26 | GGCCAGUGGAGGAAUAUGATT against 1300017J02Rik | -0.383
27 | CGCUACGACUAGAGUUUGCTT against Rbpms | 2.36 (active)
28 | GGUGUUGUUUCGAAUUAUUTT against Xrn1 | 0.44
29 | GGUGUUUGAGUCAACAGACTT against Oard1 | -2.1 (active)
30 | GGACUAUCAUCUGAUGCCATT against Klhl18 | 2.45 (active)
31 | GGGAAUUUGCUCCUGAAAGTT against Pcdhb6 | -0.936
32 | GGAAGGAUAUUGGUUACCATT against Zmynd11 | -2.28 (active)
33 | CCUUUUUGAGGAAUUUGGATT against Scaf8 | -0.0964
34 | GCUGGACACGGAAGGUAUATT against Igsf8 | -0.595
35 | GCUCACUUGAUUCUGGUAATT against Ifnz | 0.416
36 | CCUGAACCACUUGUUAAAUTT against Rnf10 | 0.124
37 | CGCACAUGAAGCCACAUAUTT against Plekhb1 | -0.176
38 | GGAUACCUACCUGGACAGUTT against Dlgap4 | -1.23
39 | GGUUAGCCUACUCUCUAAUTT against Tomm22 | 0.501
40 | GCUUACUGUCCCUUAAGUUTT against Msantd1 | 2.45 (active)
41 | GCGGAGGAUAGAGCAAAUUTT against Upf3b | -0.0448
42 | CGGGCUAUCUGGAACUAUATT against Sesn1 | -0.466
43 | GGAGAUACAUUGGUAGGUATT against Idua | -0.469
44 | GGCUAUGAGGACUCCUAUGTT against Plekha7 | -2.53 (active)

Row | Sequence | z-score
45 | GGUCAGCAUCACCUACGAUTT against Prss8 | -0.688
46 | CCUCACAAAGCACAAUAUCTT against Sntg1 | -1.46
47 | CCAGUUUAUCACAUAACCUTT against Wasl | -0.928
48 | GGAGGGUACUCACAGGAAATT against Olfr411 | -2.05 (active)
49 | GGUGGUAAUUGGUGUGGCATT against Slc9b2 | -0.188
50 | GGAUCUGGAAUCACUGUUUTT against Lmnb2 | -0.451
51 | GGAGAUCUAUGACAAGAAATT against Idh1 | -0.376
52 | GCUUGAAUAUGAGAACGAATT against Deup1 | -0.451
53 | GGGCAAGUUUUUUUUUCUUTT against Sf3a2 | 0.586
54 | GGGCUGUCUAAGAAUGCAATT against Nlrp14 | -2.08 (active)
55 | GUGGUCUUUAUCGGCAUGATT against Slc35c1 | 0.287
56 | GGAGUUAAAACCAUCGUGATT against D16Ertd472e | 0.725
57 | GCAAGCCAACUGACCAUCATT against Nudt2 | 0.486
58 | CGGAUAACAAAAGUAGCAATT against Trp53rka | 0.276
59 | GCAGUGUCUAGGACAGUCATT against Pdcd5 | 0.0243
60 | GGAAAGAAGAAACAUUCCUTT against Socs5 | 0.495
61 | GGCUAAUGUAUCGUCUGAGTT against Asb16 | 3.06 (active)
62 | CGGCAUGAGCAGUUUAUAUTT against Col19a1 | -1.04
63 | GGGACAAUACAUUGAUAGCTT against Vmn1r206 | -0.625
64 | GGAAAUCAGAGCUGAGUUATT against Ankrd6 | 0.0763
65 | GCAUAUAAUGUCUAACUCGTT against Eml4 | -0.0328
66 | GCUCAAAUCGUACAAGUGUTT against Panx1 | 0.214

Row | Sequence | z-score
67 | GGUCAGAAGUUAAUUUAUGTT against Rad23b | -0.413
68 | GGAGGAAUACCAGGAAUACTT against Sncb | 0.33
69 | GGUCUUCAGAAUCCUCAAUTT against Ap1g2 | -0.4
70 | GGAUGUUCUCAAACUACAATT against Kdm1b | 0.702
71 | GCUCUACAUGAAAACACUGTT against Gpat4 | -0.28
72 | GGAAAAGGAGGUGGUACUGTT against Acan | 0.743
73 | GGCUCGGACCAAAAAAAUUTT against Msantd3 | -1.33
74 | CCCAGGAAGCCUUUGAUCUTT against Gmnn | 0.263
75 | GGGUUUCAGUCUUCUUAUCTT against Olfr556 | -0.891
76 | GCACGAAGGUCGUUAUUAUTT against Wls | -0.28
77 | CGCAUUUUAGUUCAUCUGUTT against Sowahb | -0.669
78 | GGACAUCAUUACAAAGAUGTT against Rgs6 | -0.608
79 | GCCUUCUGAUUCAUUUUCUTT against Naa38 | 0.525
80 | GGGAUUGAGGGAGAUUUUCTT against Tedc2 | -0.206
81 | GCCAGUAGUAGUAGAAUAATT against Gm4841 | 0.997
82 | GGGCUGUUCUACUUAGUUATT against N6amt1 | 0.573
83 | GGAGAAAGGUUUUGUUAUGTT against Gtf2h2 | 1.5
84 | CCCUCGGUGCCUAAUAAAUTT against Hsd17b10 | -0.0731
85 | GCUUCAGACGUAAUUUACUTT against Morc1 | 0.751
86 | GCCCUACACCUGUAUUACATT against Tas1r3 | -0.964
87 | GGUUCUAGACAAUUACCUGTT against Clic1 | 2.43 (active)
88 | GGAUUGCCCUGUUGUGGUGTT against Snx17 | -0.227

Row | Sequence | z-score
89 | GCAUCAAAAUCGGUUUCUGTT against Lkaaear1 | 0.759
90 | GGAAGAACAAAAAACCAUGTT against Sf3b2 | -2.14 (active)
91 | GGACCUUGGCCUUACACAATT against Astn2 | 2.29 (active)
92 | GACCAGUGACAAGACCAUCTT against Unc45b | 0.352
93 | GGUCAAAACAUGUUGAAGGTT against B330016D10Rik | 0.15
94 | GGUGAACUUGUGUCUCACUTT against Tango2 | 0.0582
95 | GGAUUGUCAGAGAAAGAGATT against Syt3 | -0.751
96 | GGAAUUUUCUCAUGAUCUUTT against Krtap3-3 | 0.813
97 | GCCCUAUAUAUCAUUCUAGTT against Rhoa | 1.12
98 | CCUCUUCAACAAACAAGCATT against Zscan22 | -0.379
99 | CCGAGGUUGUGAAACGAUGTT against Trp63 | -1.47
100 | CCAAUGAGAGUUCUAUGAUTT against Cxxc4 | -0.192
101 | GCUCAUCCAUUACGAGUUGTT against Dusp18 | 0.878
102 | GCCUUACAAUUUGUUCUACTT against Dsc1 | 1
103 | GGAUCUUCUGGAUAGAAUGTT against Prc1 | 1.16
104 | CCAGAUGGGAUACCUCUACTT against Tmed6 | 0.303
105 | ACACCUGCCUGCAUCUACUTT against Tcp10a | 1.5
106 | GGAGAGUAUCAGCAAUGAATT against Impg2 | 1.02
107 | GGAGCCCAGGAAGAUGACATT against Cyp2c54 | -3.15 (active)
108 | CCCUAACCUCAUUUCAUGUTT against Vmn1r63 | -1.01
